From PubChem BioAssay
Active and inactive are the calls of the source.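 The calls were made as follows, unless noted: active = fluorescence slope higher than the sample average by over 3 SD (cut at about -0.22 in these data, passing the limit was not always enough); inactive = the rest.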

What was measured:
[1] = inhibitors of TNFa-induced NFkB p65 translocation, primary screen, imaging, HUVEC, MLSMR starter and 10KST1 sets (AID 438;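 active = inhibition above 20% together with a positive visual image hit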;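 also: compound added about 3h40 before a 20 min TNFalpha stimulation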;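 as to inhibition: signal is the nuclear over cytoplasmic p65 intensity ratio per well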); settings: HUVEC TNFa-induced p65 nuclear translocation; cell count: measured here: nuclei count (cytotoxicity indicator), at 2.08 µM; inhibition: at 2 µM, stronger effect = higher value, 0% TNFa-plus-vehicle, 100% no-TNFa wells
[2] = reduction of polyQ htt aggregates in cells – imaging, exon1htt(103Q)mCFP cells, high-content imaging, primary screen (AID 483;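 active = visual image review flags a hit and inhibition of aggregation exceeds 20%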;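 also: compound exposure lasted 3 days before fixation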;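 as to nuclei count: percent of the per-plate median nuclei count of sample wells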); settings: exon1htt(103Q)mCFP cell line, aggregate imaging, at 2 µM; inhibition of aggregation: stronger effect = higher value; nuclei count: measured here: cell count, toxicity
[3] = endothelial E-selectin expression blockers – imaging, HUVEC, immunofluorescence, MLSMR starter and 10KST1 sets, primary screen (AID 487;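 active = visually confirmed hit in the image check and inhibition above 20%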;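 as to inhibition: signal is fraction of cell area covered by stained E-selectin grains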;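 as to nuclei count: 100% = median nuclei count of all wells on the same plate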); settings: HUVEC TNFalpha-induced E-selectin immunofluorescence imaging, at 2 µM; inhibition: stronger effect = higher value; nuclei count: measured here: cell number, toxicity
[4] = Primary imaging screen for DUSP6 inhibitors that restore phospho-Erk in transfected HeLa cells, chemical complementation (AID 609;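 active = compounds giving at least 50% inhibition in the cell-based MKP-3 phosphatase rescue imaging test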;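 as to inhibition: phospho-Erk level distribution per well compared with pooled transfected vehicle control wells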); settings: HeLa MKP-3 transfected, phospho-Erk imaging KS statistic, at 10 µM, cells stimulated with TPA for 15 min
[5] = biological target: Dual specificity protein phosphatase 6 (Homo sapiens) (UniProt Q16828); assay: as above; settings: HeLa MKP-3 transfected, phospho-Erk imaging KS statistic; at 10 µM; stronger effect = higher value; cells stimulated with TPA for 15 min
[6] = biological target: Voltage-gated potassium channel subunit beta-2 (Rattus norvegicus) (UniProt P62483); assay: inhibitors of rat Kvbeta2 reductase activity – biochemical, NADPH fluorescence, primary screen (AID 622); settings: recombinant KvBeta, 4-cyanobenzaldehyde reduction, at 10 µM, stronger effect = higher value;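 also: slope of raw intensity against log time taken from 70 to 1610 s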
[7] = biological target: Voltage-gated potassium channel subunit beta-2 (Rattus norvegicus) (UniProt P62483); assay: enhancers of rat Kvbeta2 NADPH turnover – biochemical, NADPH fluorescence, primary screen (AID 623;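 active = NADPH fluorescence slope more negative than the mean of all samples by about 3 SD, 99.7% confidence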;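 also: fluorescence intensity change per second fitted from 20 to 320 s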); settings: Recombinant KvBeta, NADPH fluorescence decrease slope, 10 min; at 10 µM; stronger effect = lower value
[8] = biological target: Alpha-2C adrenergic receptor (Homo sapiens) (UniProt P18825); assay: compounds altering alpha2C-coupled GIRK flux – cell-based, HEK293 alpha2C/GIRK1/2, thallium flux, primary screen (AID 624;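 active = fluorescence slope after compound addition differing from the mean of all screened samples at 99.7% confidence, in either direction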;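 also: slope of fluorescence ratio to pre-addition baseline per second over 15 to 24 s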); settings: thallium flux BTC fluorescence, at 10 µM, actives lie on both sides
[9] = biological target: Muscarinic acetylcholine receptor M4 (Homo sapiens) (UniProt P08173); assay: M4-linked GIRK flux change, two-sided – cell-based, HEK293 M4/GIRK, thallium flux, BTC-AM, M4 allosteric agonist project, primary screen (AID 625;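 active = fluorescence slope after compound addition differing from the mean of all tested samples at 99.7% confidence, mostly higher but some lower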;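 also: thallium influx through GIRK channels coupled to M4 in HEK293 cells with BTC-AM dye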); settings: at 10 µM, actives lie on both sides
[10] = inhibitors of larval lipid processing in zebrafish, primary screen, whole organism, PED6 fluorescence, gall bladder and intestine (AID 686;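 active = a full or partial loss of lipid-probe fluorescence in the fish gall bladder, intestine or both, judged by eye; inactive = no fluorescence loss, or compound toxic to the fish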;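 also: larvae 5 to 7 days old with five fish per well; signal comes from phospholipase A2 cleavage of quenched PED6 carried via bile; overnight exposure to compound and PED6 before scoring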); settings: Zebrafish larvae PED6 lipid processing, fluorescence scoring; screened at 20 µM (by protocol)
[11] = loss of swimming-algae plug formation – whole organism, Chlamydomonas reinhardtii, WT vs cilia-less mutant, absorbance, 96-well, primary screen (AID 463189;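 active = inhibition at or above 50% relative to wild type and mutant plate controls; inactive = inhibition below 50%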;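 also: 0% = wild type cc124 cells in DMSO and 100% = ciliumless bld1 mutant cells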); settings: Chlamydomonas reinhardtii gravitaxis, OD600 absorbance, 2 days; at 10 µM; stronger effect = higher value
[12] = blockers of RIG-like receptor reporter activation – cell-based, Sendai virus stimulus, luciferase, 10K MLSCN set, TLR/RLR signaling modifier project, primary screen (AID 602276;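 active = inhibition at or above 50% at 10 µM; inactive = inhibition below 50%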;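 also: firefly luciferase from ISG56 promoter only with Renilla not read in this screen; 0% = Sendai virus plus DMSO and 100% = medium plus DMSO without virus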); settings: HEK293 RL24 IRF3 luciferase reporter, at 10 µM, stronger effect = higher value
[13] = TLR3 IRF3 reporter activation blockers – cell-based, poly I:C stimulus, luciferase, 10K MLSCN set, primary screen (AID 602277;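 active = inhibition of the reporter signal at or above 50%; inactive = inhibition below 50%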); settings: HEK293-TLR3 RL24 IRF3 luciferase reporter, at 10 µM, stronger effect = higher value
[14] = measured here: cell density z-score
[15] = measured here: nuclear c-Myc green intensity z-score
[16] = measured here: nuclear pErk red intensity z-score, stronger effect = higher value

Chain of Dual specificity protein phosphatase 6 (Homo sapiens) (Q16828 whole entry, looked up): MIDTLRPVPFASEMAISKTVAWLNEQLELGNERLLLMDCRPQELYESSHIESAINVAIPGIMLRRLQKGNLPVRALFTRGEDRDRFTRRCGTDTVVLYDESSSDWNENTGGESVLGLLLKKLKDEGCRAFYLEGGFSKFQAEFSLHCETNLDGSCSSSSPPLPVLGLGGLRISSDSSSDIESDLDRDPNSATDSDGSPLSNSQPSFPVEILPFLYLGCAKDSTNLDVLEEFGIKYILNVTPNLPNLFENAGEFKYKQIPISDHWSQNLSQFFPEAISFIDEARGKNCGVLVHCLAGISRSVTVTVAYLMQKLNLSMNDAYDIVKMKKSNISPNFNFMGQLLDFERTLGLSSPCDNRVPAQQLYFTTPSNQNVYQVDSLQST
Chain of Muscarinic acetylcholine receptor M4 (Homo sapiens) (P08173 whole entry, looked up): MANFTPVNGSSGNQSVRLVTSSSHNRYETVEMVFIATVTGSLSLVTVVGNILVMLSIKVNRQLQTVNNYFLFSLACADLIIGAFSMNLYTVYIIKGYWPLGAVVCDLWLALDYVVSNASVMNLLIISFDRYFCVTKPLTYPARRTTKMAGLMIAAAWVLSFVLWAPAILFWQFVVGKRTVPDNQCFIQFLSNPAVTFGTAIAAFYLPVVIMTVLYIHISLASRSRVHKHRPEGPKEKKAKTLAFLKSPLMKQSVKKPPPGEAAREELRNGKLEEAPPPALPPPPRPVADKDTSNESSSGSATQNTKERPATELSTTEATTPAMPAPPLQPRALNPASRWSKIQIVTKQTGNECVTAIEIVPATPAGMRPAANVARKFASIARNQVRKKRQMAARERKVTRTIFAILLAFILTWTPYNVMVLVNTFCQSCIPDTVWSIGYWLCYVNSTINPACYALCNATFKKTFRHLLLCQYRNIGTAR
Chain of Alpha-2C adrenergic receptor (Homo sapiens) (P18825 whole entry, looked up): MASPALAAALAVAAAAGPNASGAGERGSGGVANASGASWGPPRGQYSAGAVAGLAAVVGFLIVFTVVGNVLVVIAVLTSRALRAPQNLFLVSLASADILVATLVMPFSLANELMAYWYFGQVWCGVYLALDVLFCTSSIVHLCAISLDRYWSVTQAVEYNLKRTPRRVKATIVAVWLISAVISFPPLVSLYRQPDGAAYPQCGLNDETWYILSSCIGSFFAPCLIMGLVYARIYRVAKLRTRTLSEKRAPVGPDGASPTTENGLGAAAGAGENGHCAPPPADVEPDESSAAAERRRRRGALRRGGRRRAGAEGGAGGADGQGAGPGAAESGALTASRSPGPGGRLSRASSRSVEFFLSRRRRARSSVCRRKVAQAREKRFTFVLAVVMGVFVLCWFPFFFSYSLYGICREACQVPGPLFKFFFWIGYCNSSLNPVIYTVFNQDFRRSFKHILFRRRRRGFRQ
Chain of Voltage-gated potassium channel subunit beta-2 (Rattus norvegicus) (P62483 whole entry, looked up): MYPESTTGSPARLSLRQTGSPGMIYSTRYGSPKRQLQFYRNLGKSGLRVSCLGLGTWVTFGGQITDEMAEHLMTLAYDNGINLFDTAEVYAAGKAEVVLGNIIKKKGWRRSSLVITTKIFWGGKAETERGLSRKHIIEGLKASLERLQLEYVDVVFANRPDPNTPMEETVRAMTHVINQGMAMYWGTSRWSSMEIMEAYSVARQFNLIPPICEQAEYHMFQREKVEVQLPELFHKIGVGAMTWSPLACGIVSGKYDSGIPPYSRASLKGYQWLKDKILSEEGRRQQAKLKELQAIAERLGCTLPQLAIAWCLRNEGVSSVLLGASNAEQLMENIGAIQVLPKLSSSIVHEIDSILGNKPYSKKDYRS

SMILES	cell count [1]	inhibition [1]	inhibition of aggregation [2]	nuclei count [2] [%]	inhibition [3]	nuclei count [3] [%]	z-score [4, 14]	z-score [4, 15]	z-score [4, 16]	inhibition [5]	fluorescence slope [6]	NADPH fluorescence slope [7]	slope [8]	fluorescence slope [9]	outcome [10]	inhibition [11]	inhibition [12]	inhibition [13]
CC(=N\O)/C(CN(C)C)=N/O	593	-2.4% (inactive)	-2.9% (inactive)	86.5	-11.6% (inactive)	131	0.774	-0.0101	-0.876	-0.233% (inactive)	-0.49 (inactive)	-6.9e-05 (inactive)	0.0061 (inactive)	0.00548 (inactive)	inactive	-6.2% (inactive)	-13.1% (inactive)	1.97% (inactive)
C=C(C)C1Cc2c(C)nn(-c3nc(C)cc(C)n3)c2C1 (configuration not stated)	462	-2.7% (inactive)	5% (inactive)	84.7	-50.5% (inactive)	121	0.411	1.2	0.938	1.98% (inactive)	-0.396 (inactive)	-3.5e-05 (inactive)	0.00521 (inactive)	0.00615 (inactive)	inactive	51.6% (active)	11.3% (inactive)	16.4% (inactive)
CC(C(=O)O)c1ccc(-c2ccccc2)c(F)c1 (configuration not stated)	557	-7.8% (inactive)	-18.5% (inactive)	101	-48.5% (inactive)	113	2.7	-2.89	0.18	23.4% (inactive)	-0.456 (inactive)	-6e-05 (inactive)	0.0055 (inactive)	–	–	42.5% (inactive)	18.5% (inactive)	42.9% (inactive)
C=CCn1c(SCC(=O)c2ccccc2)nnc1-c1ccc2c(c1)OCO2	728	-2.4% (inactive)	-1% (inactive)	92.4	-60.6% (inactive)	117	0.143	0.0826	1.39	-13.3% (inactive)	-0.528 (inactive)	-3.6e-05 (inactive)	0.00455 (inactive)	0.00674 (inactive)	inactive	-7.63% (inactive)	-8.67% (inactive)	-3.99% (inactive)
COc1ccc(-c2onc(C)c2-c2ccccc2)c(O)c1	477	0.4% (inactive)	-9.9% (inactive)	101	-110% (inactive)	112	-0.0693	-0.0566	-1.27	1.98% (inactive)	-0.441 (inactive)	-4.2e-06 (inactive)	0.00908 (inactive)	0.00531 (inactive)	inactive	-11.4% (inactive)	8.8% (inactive)	32.3% (inactive)
CCN1CCc2c(C#N)c(N3CCOCC3)nc(NCc3ccccc3)c2C1	507	9.3% (inactive)	4.7% (inactive)	80.7	-218% (inactive)	110	0.377	-1.7	2.2	-11.5% (inactive)	-0.484 (inactive)	-3.1e-05 (inactive)	0.00496 (inactive)	0.00486 (inactive)	inactive	27.4% (inactive)	10.8% (inactive)	10.8% (inactive)
COc1cccc(C2C(C(=O)c3cc4ccccc4o3)=C(O)C(=O)N2CCN(C)C)c1OC (configuration not stated)	516	-3.4% (inactive)	31% (inactive)	87.3	-49.8% (inactive)	124	0.445	-1.47	-1.27	22.7% (inactive)	-0.492 (inactive)	-4.6e-05 (inactive)	0.0034 (inactive)	0.00523 (inactive)	inactive	20.6% (inactive)	9.6% (inactive)	6.82% (inactive)
CCCCOc1ccc(CC(=O)NO)cc1	619	-10.2% (inactive)	-11.8% (inactive)	91	-41.8% (inactive)	111	-0.368	-0.467	-0.347	-0.493% (inactive)	-0.547 (inactive)	-4.3e-05 (inactive)	0.00497 (inactive)	–	–	7.46% (inactive)	13.6% (inactive)	31.2% (inactive)
CCCCC(=O)O[C@H]1CC[C@H]2[C@@H]3CCc4cc(O)ccc4[C@H]3CC[C@]12C	524	-3.1% (inactive)	7% (inactive)	88.9	-104% (inactive)	131	-0.577	-1.69	-0.657	-0.828% (inactive)	-0.453 (inactive)	-3e-05 (inactive)	0.00721 (inactive)	–	–	22.7% (inactive)	16.8% (inactive)	40.4% (inactive)
C1CNCCNCCNCCN1	566	-6.4% (inactive)	12.4% (inactive)	109	-31.7% (inactive)	105	-1.12	-0.574	0.0503	10.2% (inactive)	-0.481 (inactive)	-4.4e-05 (inactive)	0.00519 (inactive)	–	–	1.09% (inactive)	13.2% (inactive)	41.9% (inactive)
